For 25 compounds, growth results are on record in PubChem BioAssay (NCI).

The structures appear in SMILES notation. Several values for one entry are separate records, joined by “and”; a condition that tells them apart may be missing. Identical values can stand only once. About 83,000 compounds went through this panel and 20% of them were active in at least one assay; those are over-represented in the sample as a whole.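 Percent growth is the endpoint: 0 to 100 indicates growth inhibition (40 means 60% inhibition), 0 means no net growth, and negative values indicate cell death.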 Activity calls are given as the source filed them. How the source made its calls: active means growth percent below 10; inactive means the rest.

The assay deals with MCF7 breast. Description: NCI-60 one-dose screen, 48 h (100 = growth as untreated, 0 = no growth, -100 = all killed). The following applies: 10 µM unless noted.
Turning to `CCOC(=O)/C(C#N)=C(/NNc1ccccc1)c1ccncc1C(=O)O`, the growth is 28.2% [100 µM] (inactive) and 39.1% [100 µM] (inactive).

`COc1ccc(C2=C(N)c3ccccc3C2=O)cc1`: the growth was 79.1% [100 µM] (inactive) and 72.9% [100 µM] (inactive). Under `N#Cc1sc2nc(/C=C3/C=CC=CC3=O)c(O)n2c1N` stands 30.3% [100 µM] (inactive) and 3.44% [100 µM] (active); under `O=C1C=C(Nc2ccc(S(=O)(=O)Nc3nccs3)cc2)c2ccccc2C1=O`, -89% [100 µM] (active) and -74.5% [100 µM] (active); under `CCCCCCCCCc1cc(=O)c2c(O)cc(O)cc2o1`, -86.1% [100 µM] (active) and -45.1% [100 µM] (active).

Consider `O=c1c(-c2ccc3c(c2)OCO3)coc2c3c(ccc12)OCO3`, for which the growth is -45% [100 µM] (active) and -62.5% [100 µM] (active). In the case of `Nc1cc2c3c(cccc3c1)C(=O)N(c1ccc(OCCN3CCCC3)cc1)C2=O`, the growth was -78.2% [100 µM] (active) and -100% [100 µM] (active). The value for `CCCCOC(=O)C1CC[C@H]2[C@@H]3CCc4cc(OC(=O)c5cccc6c(=O)c7ccccc7[nH]c56)ccc4[C@H]3CC[C@]12C` (stereo not given in full) was -86.3% [50 µM] (active) and -100% [50 µM] (active); that for `CN(C)CCNc1ccc(NCC[N+](C)(C)Cc2ccc([N+](=O)[O-])cc2)c2c1C(=O)c1c(O)ccc(O)c1C2=O` was 24.2% [100 µM] (inactive) and -30.3% [100 µM] (active).

For the compound `Cc1ccnc2[nH]c(-c3ccc(F)cc3)cc(=O)c12`, the growth is 22.1% [100 µM] (inactive) and 5.04% [100 µM] (active).

Regarding `CC(O)c1cc2c(s1)C(=O)c1ccsc1C2=O` (stereo not given), the growth is -56.8% [100 µM] (active) and -91.5% [100 µM] (active). The value for `O=[N+]([O-])c1cccc(-c2ncnc(-c3cccc([N+](=O)[O-])c3)n2)c1` was 55.1% [100 µM] (inactive) and 68.9% [100 µM] (inactive). For the compound `CC(=O)OCC1=C(C)C[C@H]([C@@H](COC(C)=O)C2CCC3C4C[C@H]5O[C@]56CC=CC(=O)[C@]6(C)C4CC[C@@]32C)OC1=O` (stereo not given in full), the growth is -69.8% [50 µM] (active) and -84.4% [50 µM] (active). As to `CCCn1c2c(c3ccccc3c1=O)C(=O)c1ccccc1-2`, the growth is 51.4% [100 µM] (inactive) and 17.4% [100 µM] (inactive).

As to `CC12CCC3c4cc(Br)c(O)c(Br)c4CCC3C1CCC2O` (stereo not given), the growth was 5.35% [100 µM] (active) and -48.4% [100 µM] (active). Under `CC1(C)CCCC(C)(C2CCC3(C)C2C(O)CC2C4(C)CCC(O)C(C)(C)C4C(O)CC23C)O1` (stereo not given) stands -19.1% [100 µM] (active) and -85.7% [100 µM] (active); under `N#CC12COC3(CCCCC3C1(C#N)C#N)OC2=N` (stereo not given), -25.8% [100 µM] (active). Under `CCC/C(Cl)=N\OC(=O)Nc1ccc(F)cc1` stands -78.4% [100 µM] (active) and -69.5% [100 µM] (active); under `CCCC(=O)Oc1c2ccsc2c(OC(=O)CCC)c2ccsc12`, -72.6% [100 µM] (active) and -100% [100 µM] (active). The value for `COc1cc(Nc2ccc3c(c2)CCC3)nc(OC)n1` was 22.3% [100 µM] (inactive) and -82.6% [100 µM] (active); that for `Cc1c2c(c(O)c3c(O)cccc13)C(=O)C1(O)C(O)=C(C(=O)NCNc3ccc(C(N)=O)cn3)C(=O)C(N(C)C)C1C2` (stereo not given) was -81.9% [100 µM] (active) and -89.4% [100 µM] (active). On to `Cc1cc2c3c(nc4ccccc42)C(=O)c2cccnc2-c3n1`, for which the growth is -74.8% [100 µM] (active) and -100% [100 µM] (active).

For `CC(O)c1cc2c(s1)C(=O)c1c(C(C)O)csc1C2=O` (stereo not given), the growth is -78.4% [100 µM] (active) and -81.9% [100 µM] (active). Turning to `COc1cc2c(cc1O)Cc1c-2[n+](C)cc2cc(OC)c(OC)cc12`, the growth was 19.5% [100 µM] (inactive) and 0.687% [100 µM] (active). Under `C=C1CC(O)C2C(=C)C(=O)OC2C2C(C)C(=O)CC12` (stereo not given) stands -76.9% [100 µM] (active) and -61.7% [100 µM] (active).
